PubChem BioAssay (NCI)
Compounds without any hit were thinned out: in the full panel of roughly 83,000, 20% have a hit.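 48-hour exposure, single concentration, 96-well plates; percent growth endpoint where 0 means no net growth. Active: below 10.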 Activity calls are given as the source filed them.

Key:
Assay in all cases: NCI-60 one-dose screen, 48 h (100 = growth as untreated, 0 = no growth, -100 = all killed)
T-47D breast = tested on: T-47D breast
BT-549 breast = tested on: BT-549 breast
MDA-MB-435 melanoma = tested on: MDA-MB-435 melanoma
SW-620 colon = tested on: SW-620 colon
MCF7 breast = tested on: MCF7 breast
HCT-116 colon = tested on: HCT-116 colon
HCC-2998 colon = tested on: HCC-2998 colon
KM12 colon = tested on: KM12 colon
MDA-MB-468 breast = tested on: MDA-MB-468 breast

Measured: growth

Cc1ccc(C(=O)Nc2cc(-n3cnc(F)c3)cc(C(F)(F)F)c2)cc1C#Cc1cnc2cccnn12
inactive: T-47D breast; 10 µM unless noted 76.1% | BT-549 breast; 10 µM unless noted 60.1% | MDA-MB-435 melanoma; 10 µM unless noted 46.4% | SW-620 colon; 10 µM unless noted 45.1% | MCF7 breast; 10 µM unless noted 38.8% | HCT-116 colon; 10 µM unless noted 19% | HCC-2998 colon; 10 µM unless noted 70.6% | KM12 colon; 10 µM unless noted 39.1%

O=C(Cc1c(-c2cccc([N+](=O)[O-])c2)n(-c2ncnc3c2c(-c2ccccc2)c(-c2ccccc2)n3Cc2ccccc2)[nH]c1=O)c1ccc(Cl)c(Cl)c1
inactive: BT-549 breast; 10 µM unless noted 63.7% | MDA-MB-435 melanoma; 10 µM unless noted 19.9% | SW-620 colon; 10 µM unless noted 56.1% | MCF7 breast; 10 µM unless noted 24.7% | HCT-116 colon; 10 µM unless noted 32.3% | HCC-2998 colon; 10 µM unless noted 26.7% | KM12 colon; 10 µM unless noted 24.7%
active: T-47D breast; 10 µM unless noted 0.846%

Cc1cc(=O)oc2cc(OCC(O)CNN3C(=O)c4cccc5c(N6CCN(C)CC6)ccc(c45)C3=O)ccc12 (configuration not stated)
inactive: T-47D breast; 10 µM unless noted 109% | BT-549 breast; 10 µM unless noted 113% | MDA-MB-435 melanoma; 10 µM unless noted 56.9% | SW-620 colon; 10 µM unless noted 84.3% | MCF7 breast; 10 µM unless noted 88.6% | HCT-116 colon; 10 µM unless noted 93.5% | HCC-2998 colon; 10 µM unless noted 101% | KM12 colon; 10 µM unless noted 90.8%

O=c1ccc(Cn2c(C(F)(F)F)cc3c(Cl)ncnc32)c[nH]1
inactive: T-47D breast; 10 µM unless noted 75.7% | MDA-MB-435 melanoma; 10 µM unless noted 25.5% | SW-620 colon; 10 µM unless noted 32.5% | MCF7 breast; 10 µM unless noted 82.4% | HCT-116 colon; 10 µM unless noted 19.5% | HCC-2998 colon; 10 µM unless noted 40.4% | KM12 colon; 10 µM unless noted 105%
active: BT-549 breast; 10 µM unless noted 4.61%

OC(c1ccccc1)(c1ccccc1)C1CCN(c2ccc3nnc(Cl)n3n2)CC1
active: T-47D breast; 10 µM unless noted 9.47% | BT-549 breast; 10 µM unless noted 2.56%
inactive: MDA-MB-435 melanoma; 10 µM unless noted 42.1% | SW-620 colon; 10 µM unless noted 56.6% | MCF7 breast; 10 µM unless noted 10.9% | HCT-116 colon; 10 µM unless noted 22.6% | HCC-2998 colon; 10 µM unless noted 55.2% | KM12 colon; 10 µM unless noted 30.9%

COc1cc(CNC(=O)C[C@H](C)CCC=C(C)C)ccc1OCc1cn(-c2ccccc2Cl)nn1
inactive: BT-549 breast; 10 µM unless noted 28.2% | MDA-MB-435 melanoma; 10 µM unless noted 66.5% | SW-620 colon; 10 µM unless noted 80.2% | MCF7 breast; 10 µM unless noted 40.6% | HCT-116 colon; 10 µM unless noted 49.7% | HCC-2998 colon; 10 µM unless noted 91.9% | KM12 colon; 10 µM unless noted 63%
active: T-47D breast; 10 µM unless noted 9.14%

CC(=O)c1ccc2c(N)c(C(=O)Nc3ccc(C(F)(F)F)cc3)sc2n1
inactive: T-47D breast; 10 µM unless noted 18.1% | BT-549 breast; 10 µM unless noted 43.4% | MDA-MB-435 melanoma; 10 µM unless noted 48.1% | SW-620 colon; 10 µM unless noted 80.1% | MCF7 breast; 10 µM unless noted 27.8% | HCT-116 colon; 10 µM unless noted 31% | HCC-2998 colon; 10 µM unless noted 83.6% | KM12 colon; 10 µM unless noted 56.7%

NS(=O)(=O)c1ccc(Nc2nc(SCC(=O)c3ccc(F)cc3)nc3ccccc23)cc1
active: MDA-MB-435 melanoma; 10 µM unless noted 0.411%
inactive: T-47D breast; 10 µM unless noted 19.5% | BT-549 breast; 10 µM unless noted 44.2% | SW-620 colon; 10 µM unless noted 50.5% | MCF7 breast; 10 µM unless noted 19.1% | HCT-116 colon; 10 µM unless noted 39% | HCC-2998 colon; 10 µM unless noted 47.5% | KM12 colon; 10 µM unless noted 19.4%

COc1ccc(N=Nc2c(N)nn3c(-c4ccc5c(c4)C=S=C5)ccnc23)cc1
inactive: BT-549 breast; 10 µM unless noted 19.9% | MDA-MB-435 melanoma; 10 µM unless noted 83.8% | SW-620 colon; 10 µM unless noted 65.5% | MCF7 breast; 10 µM unless noted 31.1% | HCT-116 colon; 10 µM unless noted 20.1% | HCC-2998 colon; 10 µM unless noted 48% | KM12 colon; 10 µM unless noted 42.5%
active: T-47D breast; 10 µM unless noted 3.67%

CN1CCN(C(=O)Oc2cc3c(c4ccccc24)[C@H](CCl)CN3C(=O)c2cc3cc(OCCCN4CCC4)ccc3[nH]2)[C@H]2CSSC[C@H]21
active: T-47D breast; 10 µM unless noted -12.9% | BT-549 breast; 10 µM unless noted -36.8% | MDA-MB-435 melanoma; 10 µM unless noted -70.2% | SW-620 colon; 10 µM unless noted 4.18% | MCF7 breast; 10 µM unless noted 3.7% | HCT-116 colon; 10 µM unless noted 6.44% | HCC-2998 colon; 10 µM unless noted -47% | KM12 colon; 10 µM unless noted 2.01%

COc1cc(/C=N/NC(=O)c2ccc(OCc3nc4ccc(C)cc4[nH]3)cc2)cc(OC)c1OC
inactive: T-47D breast; 10 µM unless noted 35.1% | BT-549 breast; 10 µM unless noted 45.4% | MDA-MB-435 melanoma; 10 µM unless noted 49.1% | SW-620 colon; 10 µM unless noted 40.7% | MCF7 breast; 10 µM unless noted 38.2% | HCT-116 colon; 10 µM unless noted 21.2% | HCC-2998 colon; 10 µM unless noted 65.5% | KM12 colon; 10 µM unless noted 57%

CC/C(=C(\c1ccc(O)cc1)c1ccc(OCCN(C)C(=O)COCCNC(=O)Cc2ccc3c(c2)CN([C@@H]2CCC(=O)NC2=O)C3=O)cc1)c1ccccc1
inactive: T-47D breast; 1 µM 15.5% | MDA-MB-435 melanoma; 1 µM 97% | MDA-MB-435 melanoma; 10 µM 59.2% | SW-620 colon; 1 µM 57.5% | SW-620 colon; 10 µM 23.8% | MCF7 breast; 1 µM 33.4% | MCF7 breast; 10 µM 20% | HCT-116 colon; 1 µM 94.2% | HCT-116 colon; 10 µM 99.6% | HCC-2998 colon; 1 µM 64.5% | HCC-2998 colon; 10 µM 30.2% | KM12 colon; 1 µM 94.3% | KM12 colon; 10 µM 47.5%
active: T-47D breast; 10 µM 7.16% | BT-549 breast; 1 µM -25.9% | BT-549 breast; 10 µM -22.3% | MDA-MB-468 breast; 1 µM -11.7% | MDA-MB-468 breast; 10 µM -28.3%

Nc1cc(-c2c[nH]c3ccc(Br)cc23)nc2cc(-c3c[nH]c4ccccc34)nn12
active: T-47D breast; 10 µM unless noted -60.5% | BT-549 breast; 10 µM unless noted -21.4% | MDA-MB-435 melanoma; 10 µM unless noted -75.1% | SW-620 colon; 10 µM unless noted -83.2% | MCF7 breast; 10 µM unless noted -66.8% | HCT-116 colon; 10 µM unless noted -78% | HCC-2998 colon; 10 µM unless noted -78.2% | KM12 colon; 10 µM unless noted -65.4%

CCc1ccc(SC2c3cc(OC)ccc3Oc3nc(N)c(C#N)c(N)c32)cc1 (configuration not stated)
active: T-47D breast; 10 µM unless noted -52% | BT-549 breast; 10 µM unless noted -67.8% | MDA-MB-435 melanoma; 10 µM unless noted -22.1% | SW-620 colon; 10 µM unless noted -42.9% | MCF7 breast; 10 µM unless noted -45.4% | HCT-116 colon; 10 µM unless noted -96% | HCC-2998 colon; 10 µM unless noted -48.3% | KM12 colon; 10 µM unless noted -17.7%
